Measurements from PubChem BioAssay AID504850 (National Center for Advancing Translational Sciences (NCATS), 2011).
Out of some 2,300 compounds screened, about 1,200 (52%) were called active. Roughly 34% stayed inconclusive and do not appear here. The set was probably picked from earlier hits. Some of the results follow. A number with no mark means an inactive call. Calls come from the whole dose curve; as a rule, active = well fitted inhibition curve with a large enough effect; inconclusive = small, poorly fitted or top-dose-only effect, or effect the other way; inactive = no such curve, though single readings can be large or run the other way.

Test: Confirmation screen for delayed death inhibitors of the malarial parasite plastid, 48 hour incubation; note: nearly all actives have a fitted effect of over 65% in size
Settings: P. falciparum-infected erythrocytes, luciferase growth; series mostly up to 28.7 µM; activity change, negative = inhibition: at the top concentration
Procedure, shortened: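 Erythrocytes infected with luciferase-expressing P. falciparum (2% hematocrit, 0.1% parasitemia) incubated with compounds 48 hours at 37 C, 5% CO2, in RPMI/Albumax. Growth inhibition scored as reduced luminescence after detection reagent.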
% is set by controls: 0 for no effect and ±100 for the full control effect; potency is the fitted concentration of half-maximal effect.

SMILES	Potency	activity change, negative = inhibition
COc1cccc(CN(C(=O)c2ccccc2Br)C2CCS(=O)(=O)C2)c1 (configuration not stated)	15.8 µM (active)	–
O=S1(=O)Nc2c(ccc3cccnc23)-c2ccccc21	1.78 µM (active)	–
CCn1c2ccccc2c2cc(Nc3cc(C)nc4ncnn34)ccc21	0.251 µM (active)	–
C=C1c2c(Cl)ccc(O)c2C(O)=C2C(=O)[C@@]3(O)C(O)=C(C(N)=O)C(=O)[C@@H](N(C)C)[C@@H]3[C@@H](O)[C@H]12	4.47 µM (active)	–
Cc1ccc(/C=C/c2ccc(N(C)C)cc2)[n+](C)c1	1.26 µM (active)	–
CSC1=NC(C)(C)C=C(/C=C/c2ccc(Cl)cc2)N1	10 µM (active)	–
O=C(NCc1ccco1)c1cc2sccc2n1Cc1ccc(F)cc1	12.6 µM (active)	–
COc1cc(C2Oc3ccccc3C=C2[N+](=O)[O-])cc(OC)c1OC (configuration not stated)	14.1 µM (active)	–
O=C(Nc1ccccc1O)c1ccc([N+](=O)[O-])cc1	15.8 µM (active)	–
CCn1nc(C)c(NC(=O)CC23CC4CC(CC(C4)C2)C3)c1C	–	-8.09%
COc1ccc(Cn2c(O)c(C=Nc3ccc(O)cc3)c3ccccc3c2=O)cc1	10 µM (active)	–
CN(c1ccccc1)S(=O)(=O)c1ccc(NC(=O)c2nc(S(C)(=O)=O)ncc2Cl)cc1	–	-6.44%
Cn1nc(CC(=O)Nc2ncc(Br)s2)c2ccccc2c1=O	11.2 µM (active)	–
Cc1ccc(-n2c(-c3ccc(Cl)cc3)c[n+]3c2CCC3)cc1	0.355 µM (active)	–
CC(C)C1N=C(c2ccc3c(c2)OCO3)CC(c2ccccc2O)N1 (configuration not stated)	12.6 µM (active)	–
CC(C)(C(=O)N[C@H](CO)c1ccccc1)C(=O)N[C@H](CO)c1ccccc1	–	-2.48%
CCc1ccc(NC(=O)CN(c2cc(C)cc(C)c2)S(=O)(=O)c2c(C)[nH]c(=O)[nH]c2=O)cc1	12.6 µM (active)	–
CCOC(=O)c1c(C)nc(C)c(C(=O)OCC)c1-c1ccc(Br)cc1	12.6 µM (active)	–
Cc1ccc(S(=O)(=O)N(C)C)cc1NC(=O)c1cncc(Br)c1	8.91 µM (active)	–

SMILES	Potency	activity change, negative = inhibition
O=C(O)CCCCCNc1nc(-c2ccccc2)nc2ccccc12	12.6 µM (active)	–
O=c1c(Cl)cc(Cl)nn1-c1ccccc1	12.6 µM (active)	–
O=C(CSc1c2c(nc3ccccc13)CCCC2)NCc1ccco1	–	-14.6%
COc1ccc(CCC(C)N2CCC(Oc3ccc(C(=O)N4CCCC4)cc3)CC2)cc1 (configuration not stated)	12.6 µM (active)	–
Cc1ccc(S(=O)(=O)N(Cc2ccccc2)C(C)C)cc1	–	-11.4%
Cc1ccc(-n2c(SCC(=O)Nc3ncc(Cl)cc3Cl)nc3ccccc32)cc1	11.2 µM (active)	–
CCCCCCCCC[n+]1cccc2c3ccccc3ccc21	0.398 µM (active)	–
CCC1OC(=O)C[C@@H](O)[C@H](C)[C@@H](OC2OC(C)CC(N(C)C)C2O)[C@@H](CC=O)C[C@@H](C)C(=O)/C=C/[C@]2(C)OC2C1C (some centres not stated)	11.2 µM (active)	–
O=C(Nc1ccccc1C(=O)Nc1ccccc1C(=O)O)c1ccccc1	–	-29.2%
Cc1sc(NC(=O)c2c(F)cccc2F)nc1-c1ccccc1	–	-7.17%
COc1ccc(Nc2nnc(-c3ccc(C)cc3)c3ccccc23)cc1C(=O)N1CCCCC1	2.51 µM (active)	–
O=[N+]([O-])c1c(Nc2ccccc2O)cc(Cl)c2nonc12	5.62 µM (active)	–
COc1ccc(C(c2c(C)n(C)n(-c3ccccc3)c2=O)c2c(C)n(C)n(-c3ccccc3)c2=O)cc1	14.1 µM (active)	–
Cc1ccc(S(=O)(=O)N2CCN(C(=O)c3ccc(Br)o3)CC2)c(C)c1	10 µM (active)	–
NCCCNc1nc(N)c([N+](=O)[O-])c(NC2CCCCC2)n1	3.98 µM (active)	–
Cc1ccc2nc(CNC(=O)C3CCC(=O)N(Cc4ccccc4F)C3)cn2c1 (configuration not stated)	12.6 µM (active)	–
Cc1ccccc1-c1cc(C(=O)n2cccn2)c2cc(Cl)ccc2n1	–	-11%
O=C(C[C@H]1C(=O)N(Cc2ccccc2)C[C@@H]1Cc1ccccc1)Nc1ccccc1	11.2 µM (active)	–
Cc1cc(C)n(Cc2ccc(C(=O)N/N=C/c3ccc(-c4ccc([N+](=O)[O-])cc4)o3)o2)n1	8.91 µM (active)	–

SMILES	Potency	activity change, negative = inhibition
Cc1c(C(=O)N2CCN(c3ccc([N+](=O)[O-])cc3)CC2)sc2ncn(CC(=O)N3CCOCC3)c(=O)c12	12.6 µM (active)	–
COc1ccc(Cl)cc1/C=C/c1ccc2cccc(O)c2n1	6.31 µM (active)	–
CSC1=NC(C)(C)C=C(/C=C/c2c(Cl)cccc2Cl)N1	10 µM (active)	–
Cc1cc(C)n(CC(O)COc2ccccc2)n1 (configuration not stated)	2 µM (active)	–
CCC1CCC(C(=O)NC(CCSC)C(=O)NCCN(CC(C)C)CC(C)C)CC1 (configuration not stated)	12.6 µM (active)	–
COc1ccc(NC(=O)c2cccc(NC(=O)c3ccccc3)c2)c(OC)c1	11.2 µM (active)	–
CCOc1ccc(-c2c(C(=O)N/N=C/c3ccc(OC(C)C)cc3)nnn2-c2nonc2N)cc1	15.8 µM (active)	–
O=C(NNc1ccnc2cc(Cl)ccc12)C1CCCCC1	0.891 µM (active)	–
O=C(C[n+]1ccccc1)Nc1ccc(Cl)c([N+](=O)[O-])c1	12.6 µM (active)	–
CCOc1ccc(-n2c(N)c(-c3nc4ccccc4n3C)c3nc4ccccc4nc32)cc1	3.98 µM (active)	–
N#CC(C#N)=C1C=CC=CN1/C(=C\c1ccco1)C(=O)c1ccc(Br)cc1	15.8 µM (active)	–
CCN(CC)C(=O)C1CCCN(C(=O)c2cc(COc3ccc4ncccc4c3)on2)C1 (configuration not stated)	11.2 µM (active)	–
O=C(/C=C/c1cccnc1)c1ccc(O)cc1	15.8 µM (active)	–
CCCCSc1nnc(-c2cc3c(C(F)(F)F)nn(C)c3s2)n1C	12.6 µM (active)	–
Cc1cc(Sc2nnc(/N=C/N(C)C)s2)c2ccccc2n1	10 µM (active)	–
CCOC(=O)C1CCCN(C(=O)c2cc3cc4ccc(OC)cc4nc3o2)C1 (configuration not stated)	11.2 µM (active)	–
COc1ccccc1Nc1nnc(SCC(=O)Nc2nc(-c3ccc(F)cc3)cs2)s1	11.2 µM (active)	–
CC[N+](CC)(CC)CCCCOc1ccc2c(c1)C(=O)c1cc(OCCCC[N+](CC)(CC)CC)ccc1-2	0.0398 µM (active)	–
Cc1ccc(NC(=O)CSc2cccc3cccnc23)c(C)c1	–	-34.4%
